# IDE exosite inh – exo-site inhibitors of human IDE, primary screen, biochemical, fluorescence anisotropy, probe displacement. 17,000 compounds, 6.3% hits. purified IDE, FL-6b probe fluorescence polarization; hits give low values. z-score at 20 µM;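 active = z-score of -3 or lower, meaning strong loss of probe binding signal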;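 also: His-tagged human IDE residues 42-1019 made in E. coli with 30 nM FL-6b probe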
# The depositor's hits bear a star. The full list was thinned out, with hits kept by preference.
SMILES,IDE exosite inh
O=C(NC[C@H]1N[C@@H](CO)[C@H]1c1ccc(-c2ccc(F)cc2)cc1)c1ccccn1,5.7
CC(C)(C)[S@@](=O)N1Cc2cc(C(=O)NC3CCC3)nc(-c3cccc(-c4ccccc4F)c3)c2[C@H]1CCO,-1.5
COc1ccc(-c2ccc([C@@H]3[C@@H](C#N)N(C(=O)NC(C)C)[C@H]3CO)cc2)cc1,0.76
COc1cccc(NC(=O)C[C@@H]2CC[C@@H]3[C@H](COc4ccc(NC(=O)C5CC5)cc4C(=O)N3C)O2)c1,-0.95
N#C[C@@H]1[C@@H](c2ccc(C#Cc3ccccc3F)cc2)[C@@H](CO)N1C(=O)C1CC1,-1.6
COc1ccc(C#Cc2ccc([C@H]3[C@@H](CO)N4C(=O)CN(C(=O)c5ccncc5)C[C@H]34)cc2)cc1,-0.66
O=C1CCCn2cc(nn2)COC[C@H](c2ccccc2)N1,0.15
COc1cccc(S(=O)(=O)N2[C@@H]3CNC[C@H]2C3c2ccc(/C=C/c3ccccc3)cc2)c1 (stereo not given in full),0.22
COc1ccc(C#Cc2ccc([C@@H]3[C@@H](CO)N4CCCCN(Cc5ccncc5)C[C@H]34)cc2)cc1,-0.63
CCS(=O)(=O)N1CC(=O)N2[C@H](CO)[C@@H](c3ccc(C#Cc4cccc(F)c4)cc3)[C@H]2C1,-2.4
CCc1csc(N2[C@@H](C#N)[C@@H](c3ccccc3-c3ccc(F)cc3)[C@@H]2CO)n1,-1.1
CC(C)(O)C#Cc1ccc([C@@H]2[C@H](CO)N3CCCCN(C(=O)c4cccnc4)C[C@@H]23)cc1,0.94
CO[C@@H]1CN(C)C(=O)c2ccc(NS(=O)(=O)c3ccc(C)cc3)cc2OC[C@@H](C)N(C)C[C@H]1C,1.4
COc1ccccc1CN1C[C@@H]2N[C@H](C1)C2c1ccc(-c2ccc(C#N)cc2)cc1 (stereo not given in full),-1.2
OC[C@@H]1[C@H](c2ccc(-c3ccc(F)cc3)cc2)[C@H]2CN(Cc3ccncc3)CCCCN12,4.3
O=C1CN(Cc2ccccc2)C[C@@H]2[C@H](c3ccc(-c4ccccc4)cc3)[C@@H](CO)N12,2.8
CC(C)CC#Cc1ccc([C@H]2[C@@H](CO)N3CCCCN(C(=O)NC4CCCC4)C[C@@H]23)cc1,-0.55
O=C(C1CCC1)N1CC(=O)N2[C@@H](CO)[C@@H](c3ccc(-c4ccccc4F)cc3)[C@@H]2C1,-5.6*
Cc1noc(C)c1S(=O)(=O)N(C)C[C@H]1OCCCC[C@H](C)Oc2ccc(NC(=O)CCC(F)(F)F)cc2C(=O)N([C@H](C)CO)C[C@H]1C,0.35
O=C(Cc1ccccc1)N1CC(=O)N2[C@H](C1)[C@@H](c1ccc(-c3cccc(F)c3)cc1)[C@@H]2CO,-3.5*
O=C(O)[C@@H]1[C@@H](CO)[C@@H]2Cn3c(ccc(-c4ccccc4F)c3=O)[C@@H]2N1Cc1ccccc1,0.56
COc1cccc(C#Cc2ccc([C@@H]3[C@@H](C#N)N(C(=O)C4CCC4)[C@H]3CO)cc2)c1,1.5
COC(=O)c1ccc(CN2CC(=O)N3[C@H](CO)[C@@H](c4ccc(Br)cc4)[C@H]3C2)cc1,2.8
CN(C)C(=O)c1cccc(-c2ccc([C@H]3[C@H]4CN(Cc5cccnc5)CCCCN4[C@H]3CO)cc2)c1,0.26
COc1cccc(C#Cc2ccc([C@@H]3[C@@H](CO)N4C(=O)CN(C(=O)Cc5cccnc5)C[C@H]34)cc2)c1,-2.3
SMILES,IDE exosite inh
c1ccc(CN2[C@@H]3CNC[C@H]2C3c2ccc(-c3cccnc3)cc2)nc1 (stereo not given in full),1.7
O=C(CN1CCOCC1)N1CCCCN2[C@H](CO)[C@H](c3ccc(C#Cc4ccccc4F)cc3)[C@H]2C1,-5.5*
C/C=C/c1ccc([C@@H]2[C@H](CO)N3CCCCN(S(=O)(=O)c4cccs4)C[C@@H]23)cc1,-0.58
O=S(=O)(Cc1ccccc1)N1CCCCN2[C@H](CO)[C@H](c3ccc(C#Cc4ccccc4)cc3)[C@@H]2C1,3.7
O=C(CN1CCOCC1)N1CC(=O)N2[C@@H](CO)[C@H](c3ccc(/C=C/c4ccccc4)cc3)[C@@H]2C1,-8.2*
CN1C(=O)c2cc(NS(C)(=O)=O)ccc2OC[C@H]2O[C@H](CC(=O)N3CCOCC3)CC[C@@H]21,-14*
C/C=C/c1ccc([C@@H]2[C@@H](CO)N(C(=O)CC)[C@H]2CNC(=O)CC)cc1,1.9
O=C(c1cccnc1)N1CC(=O)N2[C@H](C1)[C@@H](c1ccc(-c3ccccc3F)cc1)[C@@H]2CO,-2.7
COc1ccc(C#Cc2ccc([C@@H]3[C@@H](CO)N4C(=O)CN(C(=O)c5ccccc5)C[C@H]34)cc2)cc1,-0.18
CCCC#Cc1ccc([C@H]2[C@@H](CO)N3CCCCN(S(=O)(=O)c4ccccc4C)C[C@H]23)cc1,3.2
OC[C@H]1[C@H](c2ccc(-c3cccc(F)c3)cc2)[C@@H]2CN(CCC(F)(F)F)CCCCN12,3.3
O=C(C[C@@H]1C=C[C@@H](NC(=O)CCN2CCCCC2)[C@@H](CO)O1)Nc1nccs1,-0.2
O=C(c1ccccc1)N1CC(=O)N2[C@H](C1)[C@H](c1ccc(/C=C/c3ccccc3)cc1)[C@@H]2CO,-2.2
OC[C@@H]1[C@@H](c2ccc(C#Cc3ccccc3F)cc2)[C@@H]2CN(Cc3cncnc3)CCCCN12,-6.3*
COc1ccccc1NC(=O)N1C[C@@H](O)COC[C@@H]2O[C@@H](CC(=O)N3CCC(Cc4ccccc4)CC3)CC[C@H]21,-1.5
CCCC(=O)Nc1ccc2c(c1)C(=O)N(C)[C@@H]1CC[C@H](CC(=O)N3CCCCC3)O[C@@H]1CO2,-0.59
CCc1nc(N2[C@H](C#N)[C@@H](c3ccccc3-c3ccccc3C)[C@@H]2CO)sc1C,-1.3
CCC(=O)N1CC(=O)N2[C@@H](CO)[C@@H](c3ccc(C#Cc4cccnc4)cc3)[C@@H]2C1,2
C=C(C)C[C@@H]1CCn2cc(nn2)COCCNC1=O,1.6
N#C[C@@H]1[C@@H](c2ccc(C#Cc3ccc(F)cc3)cc2)[C@H](CO)N1C(=O)C1CCCC1,5.4
c1cncc(-c2ccc(C3[C@@H]4CN(Cc5ccc6c(c5)OCO6)C[C@H]3N4)cc2)c1 (stereo not given in full),-1.1
O=C(C1CCC1)N1CC(=O)N2[C@@H](CO)[C@@H](c3ccc(Br)cc3)[C@@H]2C1,-1.8
COc1cccc(C#Cc2ccc([C@H]3[C@H]4CN(C(=O)C5CC5)CC(=O)N4[C@H]3CO)cc2)c1,-7.3*
C[C@@H]1CCc2cnnn2COC[C@@H](c2ccccc2)NC1=O,0.93
O=C(c1cnccn1)N1CC(=O)N2[C@H](CO)[C@H](c3ccc(-c4cccc(F)c4)cc3)[C@@H]2C1,-0.31
SMILES,IDE exosite inh
O=C(C1CCC1)N1CC(=O)N2[C@H](CO)[C@@H](c3ccc(-c4ccccc4F)cc3)[C@@H]2C1,-9.1*
O=S(=O)(Cc1ccccc1)N1CCCCN2[C@H](CO)[C@@H](c3ccc(C#Cc4ccccc4)cc3)[C@@H]2C1,-0.14
CC(C)NC(=O)N1CCCCN2[C@H](C1)[C@@H](c1ccc(C#Cc3ccccc3F)cc1)[C@@H]2CO,-5.2*
CC(=O)N1CCCCN2[C@@H](CO)[C@@H](c3ccc(-c4cccc(C)c4)cc3)[C@@H]2C1,-2.4
COc1ccc(NC(=O)N2CCCCN3[C@@H](CO)[C@@H](c4ccc(-c5ccccc5C)cc4)[C@@H]3C2)cc1,-4.5*
C[C@@H]1CN([C@H](C)CO)C(=O)c2cc(NC(=O)C3CC3)ccc2O[C@H]1CN(C)S(=O)(=O)c1ccccc1,-3.5*

# Screens from PubChem.
